Drawing on the antibiotic and cytotoxicity screens of Wong et al. (2023), this text covers cytotoxicity call for 39 compounds.

Screen size: about 39,000 compounds; about 3,300 (8.5%) were called active. The sample holds actives, similar compounds and a random draw of the others, so the mix is not that of the screen.

The assay has as its system HepG2. In words: cytotoxicity call (relative viability < 0.9). The conditions noted are these: 10 µM.
With `CC(C)NC(=O)N(C)C[C@@H]1OCc2cnnn2CCCC(=O)N([C@H](C)CO)C[C@@H]1C`, the cytotoxicity call was “inactive”.
On to `O=C(N/N=C/[C@H](O)[C@@H](O)[C@H](O)[C@H](O)CO)c1ccccn1`, for which the cytotoxicity call was “inactive”.
For `C[C@H]1CN([C@@H](C)CO)C(=O)Cc2cc(NS(=O)(=O)c3ccc(Cl)cc3)ccc2O[C@@H]1CN(C)Cc1ccc(-c2ccccc2)cc1` the value was “inactive”; for `COc1ccc([Si](C)(C)[C@@H]2[C@@H](CC(=O)N(CCO)Cc3ccccc3)O[C@]3(C(=O)N(Cc4ccc(N5CCC5=O)cc4)c4ccccc43)[C@H]2C)cc1`, “inactive”; for `C[C@@H]1CN([C@H](C)CO)C(=O)c2cccc(NS(=O)(=O)c3cn(C)cn3)c2O[C@H]1CN(C)Cc1ccc2c(c1)OCO2`, “inactive”.
To `CC(C)NC(=O)Nc1ccc2c(c1)CC(=O)N([C@H](C)CO)C[C@H](C)[C@@H](CN(C)S(=O)(=O)c1ccccc1)O2` belongs “inactive”; to `Cc1ccc(S(=O)(=O)Nc2ccc3c(c2)CC(=O)N([C@@H](C)CO)C[C@H](C)[C@@H](CN(C)Cc2ccc(C(F)(F)F)cc2)O3)cc1`, “active”; to `Cc1noc(C)c1NC(=O)N(C)C[C@H]1Oc2ccc(NC(=O)Nc3ccc(C(F)(F)F)cc3)cc2CC(=O)N([C@H](C)CO)C[C@@H]1C`, “inactive”.
As to `COc1ccc(S(=O)(=O)Nc2ccc3c(c2)C(=O)N([C@H](C)CO)C[C@H](C)[C@H](CN(C)Cc2ccc(Cl)c(Cl)c2)OCCCC[C@H](C)O3)cc1`, the cytotoxicity call is “inactive”.
For `COc1ccc(NC(=O)N2C[C@H](O)COC[C@@H]3O[C@@H](CC(=O)NC4Cc5ccccc5C4)CC[C@H]32)cc1` the value was “inactive”; for `C[C@@H]1CN([C@H](C)CO)C(=O)c2cc(NC(=O)Nc3cccc4ccccc34)ccc2O[C@H]1CN(C)Cc1ccccc1`, “inactive”; for `C[C@H](O)C#Cc1ccc2c(c1)O[C@@H](CN(C)C(=O)c1ccncc1)[C@@H](C)CN([C@H](C)CO)S2(=O)=O`, “inactive”.
As to `Cc1noc(C)c1NC(=O)Nc1cccc2c1O[C@H](CN(C)C(=O)Nc1ccc(C(F)(F)F)cc1)[C@@H](C)CN([C@@H](C)CO)C2=O`, the cytotoxicity call was “inactive”.
To `C[C@H]1CN([C@@H](C)CO)C(=O)Cc2cc(NC(=O)Nc3ccc(C(F)(F)F)cc3)ccc2O[C@H]1CN(C)C(=O)Nc1ccc(C(F)(F)F)cc1` belongs “active”.
For `COc1ccc(/C=C2/NC(=O)NC2=O)cc1`, the cytotoxicity call is “inactive”.
Take `CC1=CC(=O)c2ccccc2C1=O`: the cytotoxicity call is “active”.
Take `C[C@@H]1CN([C@H](C)CO)C(=O)c2cc(NC(=O)Nc3ccc(F)cc3)ccc2O[C@@H](C)CCCCO[C@H]1CN(C)C(=O)Nc1ccc(F)cc1`: the cytotoxicity call was “active”.
Take `C=CCN1C(=O)[C@@]2(O[C@@H](CCO)[C@H]([Si](C)(C)c3ccc(OC)cc3)[C@H]2C)c2cc(N(C=O)c3ccccc3)ccc21`: the cytotoxicity call is “active”.
Turning to `Cc1cccc(Oc2ccc(NC(=O)C3CCC(C)CC3)cc2)c1` (configuration not stated), the cytotoxicity call was “inactive”.
For `CO[C@H](CN(C)S(=O)(=O)c1cn(C)cn1)[C@@H](C)CN(C(=O)Nc1ccc(C(F)(F)F)cc1)[C@@H](C)CO` the value was “inactive”.
Take `COc1ccc(NC(=O)N(C)C[C@H]2OCCCC[C@H](C)Oc3ccc(NC(=O)CCC(F)(F)F)cc3C(=O)N([C@@H](C)CO)C[C@@H]2C)cc1`: the cytotoxicity call is “inactive”.
To `CCS(=O)(=O)Nc1ccc2c(c1)C(=O)N(C)[C@H]1CC[C@@H](CC(=O)NCCOC)O[C@H]1CO2` belongs “inactive”; to `C[C@H](CO)N1C[C@H](C)[C@@H](CN(C)S(=O)(=O)c2cccc(F)c2)Oc2ncc(C#CC3(O)CCCC3)cc2C1=O`, “inactive”; to `C#CC1(O)CCC2C3CCc4cc(OC5CCCC5)ccc4C3CCC21C` (configuration not stated), “inactive”.
On to `CC(C)C#Cc1ccc2c(c1)O[C@@H](CN(C)C(=O)Cc1ccccn1)[C@H](C)CN([C@@H](C)CO)S2(=O)=O`, for which the cytotoxicity call is “inactive”.
For `C[C@H](CO)N1C[C@H](C)[C@@H](CN(C)Cc2ccc(Cl)c(Cl)c2)Oc2c(NC(=O)Nc3ccc(C(F)(F)F)cc3)cccc2C1=O`, the cytotoxicity call is “active”.
Regarding `C[C@H](CO)N1C[C@H](C)[C@@H](CN(C)Cc2ccc3c(c2)OCO3)Oc2ccc(NC(=O)Nc3ccc(C(F)(F)F)cc3)cc2C1=O`, the cytotoxicity call was “active”.
For `CC(C)NC(=O)Nc1ccc2c(c1)C(=O)N([C@H](C)CO)C[C@@H](C)[C@H](CN(C)S(=O)(=O)c1cccs1)O2` the value was “inactive”; for `C[C@H](O)C#Cc1ccc2c(c1)O[C@@H](CN(C)C)[C@H](C)CN([C@@H](C)CO)S2(=O)=O`, “inactive”.
As for `C[C@H]1CCCCO[C@H](CN(C)S(=O)(=O)c2ccc(F)cc2)[C@@H](C)CN([C@@H](C)CO)C(=O)c2cc(NS(=O)(=O)c3ccc(Cl)cc3)ccc2O1`, the cytotoxicity call was “active”.
For the compound `C[C@@H]1CCCCO[C@H](CN(C)C(=O)Nc2cccc3ccccc23)[C@@H](C)CN([C@@H](C)CO)C(=O)c2cc(NC(=O)Cc3ccccc3)ccc2O1`, the cytotoxicity call was “inactive”.
Turning to `C=CCC[C@H](Cc1ccc(F)cc1)C(=O)OC[C@H](Cc1c[nH]c2ccccc12)NC(=O)[C@H](CC=C)CC(=O)N(CCO)Cc1ccccc1`, the cytotoxicity call was “inactive”.
For `O=C(N/N=C/[C@H](O)[C@@H](O)[C@@H](O)[C@H](O)CO)c1ccccn1` the value was “inactive”; for `CC(C)NC(=O)Nc1ccc2c(c1)CC(=O)N([C@@H](C)CO)C[C@@H](C)[C@H](CN(C)S(=O)(=O)c1cn(C)cn1)O2`, “inactive”; for `C[C@@H]1CN([C@H](C)CO)C(=O)c2cc(NC(=O)Nc3cccc4ccccc34)ccc2O[C@@H]1CN(C)Cc1ccc(C(=O)Nc2ccccc2N)cc1`, “active”.
To `CN(C)c1ccc2nc3ccc(N(C)C)cc3[s+]c2c1.O.[Cl-]` belongs “active”.
For `CN(C)CC(=O)N1CC(=O)N2[C@@H](CO)[C@@H](c3ccc(C#Cc4cccnc4)cc3)[C@@H]2C1` the value was “inactive”; for `O=C1N[C@@H](Cc2c[nH]c3ccccc23)COC(=O)[C@H](Cc2ccc(F)cc2)CCC=CC[C@H]1CC(=O)N(CCO)Cc1ccccc1`, “inactive”; for `C=CC1CN2CCC1CC2C(O)c1ccnc2ccc(OC)cc12` (configuration not stated), “inactive”.
